Tests used:
Assay in all cases: PBM binding z-score (relative to random genomic background probes); higher = stronger binding; sequences stand for … in GC…GCGATTGACAGCGTAGAATGAAGG
[1] = test system: PPARg:RXRa DBDmut IVT, anti-RXR (DBD mutation: RXRa K156A/R161A, NR concentration 270 nM, RXRa partner concentration 90 nM)
Procedure, shortened: (§1)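 Custom Agilent 4×180K protein-binding microarrays carried double-stranded probes. Their 34-nt variable regions held direct-repeat seeds, single-nucleotide variants, half-site ablations and random human genomic background sequences. Arrays were incubated 1 h with ligand-free nuclear receptor dimers in PBS pH 7.4, 2% milk, 0.02% Triton X-100, 1 mM DTT, 0.2 mg/mL BSA and 0.4 mg/ml salmon testes DNA. Antibodies against each partner (one per run) detected binding, and scanned fluorescence was regression-normalized. Binding z-scores use random background probes as reference.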

[2] = test system: PPARg:RXRa IVT, anti-PPARg (NR concentration 270 nM, RXRa partner concentration 90 nM)
Procedure, shortened: as §1

[3] = test system: PPARg DBDmut:RXRa IVT, anti-PPARg (DBD mutation: PPARg1 K132A/R137A, NR concentration 270 nM, RXRa partner concentration 90 nM)
Procedure, shortened: as §1

[4] = test system: PPARg DBDmut IVT, anti-PPARg (DBD mutation: PPARg1 K132A/R137A, NR concentration 270 nM)
Procedure, shortened: as §1

[5] = test system: PPARg homodimer (NR concentration 180 nM)
Procedure, shortened: as §1

[6] = test system: PXR:RXRa (NR concentration 270 nM, RXRa partner concentration 90 nM)
Procedure, shortened: as §1

[7] = test system: PXR homodimer (NR concentration 270 nM)
Procedure, shortened: as §1

[8] = test system: RARa:RXR (NR concentration 270 nM, RXRa partner concentration 90 nM)
Procedure, shortened: as §1

[9] = test system: RARa homodimer (NR concentration 270 nM)
Procedure, shortened: as §1

[10] = test system: RARb:RXRa (NR concentration 270 nM, RXRa partner concentration 90 nM)
Procedure, shortened: as §1

Sequence	PBM binding z-score [1]	PBM binding z-score [2]	PBM binding z-score [3]	PBM binding z-score [4]	PBM binding z-score [5]	PBM binding z-score [6]	PBM binding z-score [7]	PBM binding z-score [8]	PBM binding z-score [9]	PBM binding z-score [10]
TCATAGAGGTAAATGCTAGGTGAAAGTCCGATCT	2.05	1.32	-0.394	-0.601	0.164	0.0496	-0.193	0.932	-0.0762	0.439
CTTACAGGGTCAGCTAGGCCAGAGTAGGGACGGC	2	2.59	-0.146	-0.1	0.148	1.88	-0.368	2.75	0.0802	4.04
TCTAGTTGGTCAAAGGGCACACACTCGAAATGCG	2.22	3.89	0.5	0.679	1.73	1.7	0.178	2.72	0.588	2.6
CGTCCAAGGTCAGCAGATCAGTGAAAGCGACGTG	2.68	2.66	0.547	-0.498	2.2	2.49	0.4	3.08	0.548	5.02
CGTCCAGGGTCATAGGAGGTCAGTGAAGACAGAT	1.75	3.92	0.473	-0.113	4.96	6.84	2.73	6.61	2.39	4.79
CCTAGCAGGCCAATCTGGCTCACTCAAGGCTTGA	1.35	0.117	-2.07	-1.06	-0.294	-0.913	-1.16	-0.795	-0.522	-0.16
TCTTGTAGATCAAGCAGGTTAAGTAAGCCTGAGT	1.68	0.377	0.298	-0.27	0.192	0.295	0.247	0.198	-0.203	0.138
CGTCCACGGTCAATGCTAGGTCAGTGAAAGCATT	0.573	1.02	-0.899	-1.45	0.415	0.201	-0.388	1.17	-0.504	3.16
ATTCAAAGTTCATCTAGGTAACGTAAGATATGCT	0.894	2.97	2.38	1.91	2.88	4.96	7.34	3.44	1.89	4.93
CCGACTGGCGCATAAGGTTACCATAAGCCAGCCC	-0.22	-0.617	-0.674	-0.756	0.0825	0.285	-0.103	0.776	0.248	0.721
ATCTCTAGGTAACGAAGTTCAGTGAATGCCGAAC	3.22	2.82	0.456	0.901	0.161	1.14	0.916	0.507	0.64	1.14
ATCTCTGGGTAACCAAGTTCAGTGAATGCCGAAC	3.23	2.59	0.324	1.24	0.00227	2.4	1.35	0.719	-0.0126	1.24
